Bioassay records as filed in PubChem BioAssay.
An excerpt weighted towards active compounds, which were near 7.3% of everything screened.
NPC1 promoter act – qHTS Assay for NPC1 Promoter Activators | Huh7 NPC1 promoter luciferase reporter, 24 h | 320,000 tested, 2.4% active | Potency, µM (highest dose often 9.22 µM), for inactives: at the highest dose activation, hits mostly activators; also: % of control where 0% means no effect; nearly all actives have a fitted effect of over 60% in size
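Readout is luciferase luminescence, reflecting NPC1 promoter activation in stably transfected Huh7 cells after 24 h compound exposure at 37 °C in reduced-serum medium with 10% FBS.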
SMN2 splice enh – qHTS Assay for Enhancers of SMN2 Splice Variant Expression. HEK293 SMN2-luciferase splicing reporter, luminescence, 30-36 h. 210,000 tested, 2.8% active. Potency, µM (top dose mostly 46.1 µM), without a hit: top-dose activity change, positive = activation, usual class: activators; also: % of control where 0% means no effect; nearly all actives have a fitted effect of over 55% in size
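HEK293 cells carry an SMN2 […]–luciferase reporter in which exon 7 inclusion puts luciferase in frame. Cells were plated 10-12 h before compound addition, then incubated 30-36 h at 37C. ONE-Glo luminescence was read; sodium butyrate at 4.5 mM final served as control.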
FLuc modulator – qHTS profiling assay for firefly luciferase inhibitor/activator using purifed enzyme and Km concentrations of substrates (counterscreen for miR-21 project); purified FLuc, Km substrates, luminescence inhibition; Potency, µM (titrated, usually from 57.5 µM), for the others: top-dose activity change, negative = inhibition, actives largely listed as inhibitors; 360,000 tested, 6.9% active; AID 588342, 2011; Luciferin 4-monooxygenase (Photinus pyralis), P08659;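 also: plate controls were vehicle for no effect and reference inhibitor for full effect; nearly all actives have a fitted effect of over 55% in size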
Target sequence (P08659 whole entry, looked up): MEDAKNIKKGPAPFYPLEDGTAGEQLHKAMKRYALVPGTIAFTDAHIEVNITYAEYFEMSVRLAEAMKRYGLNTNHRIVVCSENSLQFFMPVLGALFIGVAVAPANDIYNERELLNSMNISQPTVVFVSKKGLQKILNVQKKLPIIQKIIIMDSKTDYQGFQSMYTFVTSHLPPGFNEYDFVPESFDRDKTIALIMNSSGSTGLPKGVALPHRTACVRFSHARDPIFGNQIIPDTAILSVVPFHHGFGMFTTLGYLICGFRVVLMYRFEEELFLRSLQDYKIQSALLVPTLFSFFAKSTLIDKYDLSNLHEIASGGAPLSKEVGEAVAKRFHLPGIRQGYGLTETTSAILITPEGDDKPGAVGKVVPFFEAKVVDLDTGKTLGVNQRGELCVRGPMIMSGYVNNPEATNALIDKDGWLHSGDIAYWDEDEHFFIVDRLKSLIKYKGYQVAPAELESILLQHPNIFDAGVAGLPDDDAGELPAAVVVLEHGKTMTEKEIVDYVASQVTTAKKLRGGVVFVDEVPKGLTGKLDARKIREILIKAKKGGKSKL
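Purified P. pyralis luciferase, 10 nM final, with Km-level 10 uM D-luciferin and 10 uM ATP in 50 mM Tris acetate pH 7.5, 10 mM Mg acetate, 0.01% Tween-20, 0.05% BSA; 6-point qHTS titration about 60 µM downward; luminescence read.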
ELG1 genotox – qHTS screen for small molecules that induce genotoxicity in human embryonic kidney (HEK293T) cells expressing luciferase-tagged ELG1 | AID 504466, 2011 | Potency, µM (series often up to 46 µM), for the others: at the highest dose activity change, positive = activation, actives largely listed as activators | HEK293T ELG1-luciferase reporter, luminescence, 16 h | 330,000 tested, 1.3% active; also: % of control where 0% means no effect; nearly all actives have a fitted effect of over 60% in size
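Genotoxic stress is detected as increased luminescence from luciferase-tagged ELG1 in HEK293T cells, measured with ONE-Glo after a 16 hr treatment at 37 °C.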
Rab9 promoter act – qHTS Assay for Rab9 Promoter Activators. Potency, µM (highest dose often 9.22 µM), without a hit: at the highest dose activation, negative = inhibition, usual class: activators. 320,000 tested, 2.8% active. AID 485297, 2010. Huh7 Rab9 promoter-luciferase reporter, luminescence, 24 h; also: % of control where 0% means no effect; nearly all actives have a fitted effect of over 60% in size
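Huh7 reporter line, Rab9 promoter upstream of luciferase. Compound exposure 24 h at 37 °C in reduced-serum medium with 10% FBS. Read-out: luminescence.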
Luc counter – Counterscreen for Luciferase (Kinase-Glo TM) Inhibition. Luciferin 4-monooxygenase (Photuris pensylvanica), Q27757. Kinase-Glo luciferase, ATP luminescence, 8 min. Potency, µM (series often up to 38.3 µM), for the others: at the top dose activity change, negative = inhibition, most hits filed as inhibitors. 200,000 tested, 0.28% active; also: % is scaled to controls: 0 for no effect and ±100 for the full control effect; nearly all actives have a fitted effect of over 60% in size
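Recombinant Kinase-Glo luciferase, 10 uM ATP (linear range), luciferin; imidazole pH 7.2 / KCl / MgCl2 / Tween / BSA buffer; 8 min RT; luminescence.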
Starred values were filed as active, the others as inactive; [ ] = dose if it differs, or a comment. Calls follow the shape of the dose curve; as a rule, active = well fitted curve in the direction sought with a large enough effect; inconclusive = small, poorly fitted or top-dose-only effect, or another doubt; inactive = no such curve, though single readings can be large; an effect the other way counts as inactive or inconclusive. Potency is read from the fitted curve at half-maximal effect.

COC(=O)c1ccc(COc2ccccc2/C=N/NC(=O)c2cccnc2)cc1 was read as NPC1 promoter act -3%, SMN2 splice enh -5%, FLuc modulator 21µM*, ELG1 genotox 6%, Rab9 promoter act 0% and Luc counter -2%.
`Cc1nc(NC(=O)c2ccccc2)sc1-c1csc(Nc2ccc(Cl)cc2)n1` gave NPC1 promoter act -5%, SMN2 splice enh -29%, FLuc modulator 8.5µM*, ELG1 genotox 1%, Rab9 promoter act -6% and Luc counter 0%.
For COc1ccc(CCNC(=O)c2cc3sccc3n2Cc2ccc(Cl)cc2)cc1OC the results were SMN2 splice enh -43% and FLuc modulator 6%.
Screening Cc1ccc2nc(COc3ccccc3NC(=O)C(C)(C)C)cc(=O)n2c1 returned FLuc modulator 0%.
`COc1ccc2nc(NC(=O)c3ccc(-n4nc(C)cc4C)cc3)sc2c1` gave NPC1 promoter act -2%, SMN2 splice enh -23%, FLuc modulator 0%, ELG1 genotox 11%, Rab9 promoter act 7% and Luc counter -2%.
`O=C(O)c1ccc(-c2ccc(OS(=O)(=O)c3ccccc3F)cc2)cc1` gave NPC1 promoter act inconclusive, FLuc modulator 12µM*, ELG1 genotox inconclusive and Rab9 promoter act inconclusive.
Screening COc1cccc(-c2nc3ccc(C(=O)NC(C)Cc4cccnc4)cc3o2)c1 (stereo unspecified) returned NPC1 promoter act 2.2µM*, FLuc modulator 9.5µM*, ELG1 genotox inconclusive and Rab9 promoter act 2.8µM*.
For O=C(/C=C/c1ccco1)Nc1cccc(C(=O)Nc2ccccc2C(=O)O)c1 the results were NPC1 promoter act -3%, FLuc modulator 21µM*, ELG1 genotox -6% and Rab9 promoter act 1%.
Screening CCOC(=O)N1CCN(c2ccc(C(=O)c3ccccc3)cc2F)CC1 returned NPC1 promoter act inconclusive, SMN2 splice enh -25%, FLuc modulator 21µM*, ELG1 genotox 7%, Rab9 promoter act 27% and Luc counter -4%.
`COC(=O)C1=C(C(=O)OC)[C@@H]2N(C)c3ccccc3[C@@]23C[C@@H](C(=O)OC)N(S(=O)(=O)c2ccc(C)cc2)C3=N1` gave SMN2 splice enh -7%[9.22 µM] and Luc counter -6%[7.66 µM].
Cc1nn(-c2nc3ccccc3s2)c(N)c1Sc1ccc(F)cc1 was read as NPC1 promoter act 3.2µM*, SMN2 splice enh 1%, FLuc modulator inconclusive, ELG1 genotox inconclusive, Rab9 promoter act 1.1µM* and Luc counter -7%.
Screening CC#CCN1c2ccccc2[C@]23C[C@@H](C(=O)OC)N(S(=O)(=O)c4ccc(C(F)(F)F)cc4)C2=NC(C(=O)OC)=C(C(=O)OC)[C@H]13 returned SMN2 splice enh -2%[9.22 µM] and Luc counter -1%[7.66 µM].
O=C(/C=C/c1ccc(Cl)cc1)NC(=S)Nc1ccccc1C(=O)O was read as NPC1 promoter act -3%, FLuc modulator inconclusive, ELG1 genotox 0% and Rab9 promoter act -1%.
CCN(CC)c1ccc(NC(=O)c2ccco2)cc1 was read as NPC1 promoter act 1.6µM*, SMN2 splice enh 3.2µM*, FLuc modulator 3µM*, ELG1 genotox 1.8µM*, Rab9 promoter act inconclusive and Luc counter 4%.
Screening O=C(Oc1cccnc1)c1ccccc1[N+](=O)[O-] returned NPC1 promoter act 3%, SMN2 splice enh 30%, FLuc modulator -2%, ELG1 genotox 0%, Rab9 promoter act -1% and Luc counter 3%.
For Cc1ccc(NC(=O)CCCN2C(=O)COc3ccc(C)cc32)c(Cl)c1 the results were SMN2 splice enh -7% and FLuc modulator -7%.
`CC1CCN(C(=O)c2cc3ccccc3o2)CC1` gave NPC1 promoter act inconclusive, SMN2 splice enh inconclusive, FLuc modulator 19µM*, ELG1 genotox 13µM*, Rab9 promoter act inconclusive and Luc counter -6%.
`COc1ccc(C2c3c(n(C)c4ccccc34)C(=O)N2CC(=O)Nc2ccc(C)cc2Cl)cc1` (stereo unspecified) gave FLuc modulator -9%.
`CC(C)(C)c1ccc(/C=C(\C#N)C(=O)Nc2ccccn2)cc1` gave NPC1 promoter act 2%, FLuc modulator 8.5µM*, ELG1 genotox -5% and Rab9 promoter act -2%.
`Cc1c(C(=O)NCc2ccc(N(C)C)cc2)oc2c1-c1nn(Cc3cccc(Cl)c3)cc1CC2` gave FLuc modulator -15%.
Screening O=C(CN1CCN(Cc2ccccc2)CC1)N/N=C/c1ccccc1F returned NPC1 promoter act 14%, FLuc modulator 2%, ELG1 genotox -3% and Rab9 promoter act 1%.
O=C(N1CCOCC1)N1CCN(c2nc(-c3ccccc3)cs2)CC1 was read as NPC1 promoter act 30%, SMN2 splice enh 0%, FLuc modulator 21µM*, ELG1 genotox -5%, Rab9 promoter act inconclusive and Luc counter -4%.
Screening CC(=O)Nc1cccc(-c2nc3ccccc3o2)c1 returned NPC1 promoter act 28%, FLuc modulator 19µM*, ELG1 genotox inconclusive and Rab9 promoter act 30%.
Screening CCCC(=O)Nc1cccc(-c2nc3cc(C)c(C)cc3o2)c1 returned NPC1 promoter act 2.2µM*, SMN2 splice enh inconclusive, FLuc modulator 0.6µM*, ELG1 genotox inconclusive, Rab9 promoter act 4µM* and Luc counter -12%.
Screening Nc1ncccc1OCc1ccc(Cl)c(Cl)c1 returned NPC1 promoter act 2.8µM*, FLuc modulator 7.6µM*, ELG1 genotox inconclusive and Rab9 promoter act 1.4µM*.
Cc1cccc(-c2nc(-c3ccncc3)no2)c1 was read as NPC1 promoter act 1.6µM*, FLuc modulator 3µM*, ELG1 genotox 9.2µM* and Rab9 promoter act 1.4µM*.
Screening Nc1nc(-c2ccc(C(=O)O)cc2)cs1 returned NPC1 promoter act -8%, SMN2 splice enh 5%, FLuc modulator -9%, ELG1 genotox 2%, Rab9 promoter act -4% and Luc counter -4%.
Screening Cc1ccc(N(Cc2cccs2)C(=O)C(C)Oc2ccc(Cl)c(C)c2)cc1 (stereo unspecified) returned FLuc modulator -18%.
`CCC1CCCCN1C(=O)CSc1nnc(-c2ccc3c(c2)OCCO3)o1` (stereo unspecified) gave NPC1 promoter act -4%, SMN2 splice enh 0%, FLuc modulator inconclusive, ELG1 genotox -4%, Rab9 promoter act -4% and Luc counter 4%.
Screening CC(=O)N1CCCc2cc(S(=O)(=O)N3CCC(C(=O)NCc4ccccc4Cl)CC3)ccc21 returned FLuc modulator -3%.
O=C(NCc1ccco1)c1ccc(Cn2c(SCc3ccccc3F)nc3cccnc32)cc1 was read as FLuc modulator 8.5µM*.
